# Compound activity deposited in PubChem BioAssay by Broad Institute.
# In the library only some 6.7% were active in any assay of this set; here they are far more common.
# T cruzi growth-1: inhibitors of T. cruzi proliferation; T. cruzi beta-gal in NIH3T3, GalScreen luminescence, 90 h; 77,000 tested, 5.9% active; inhibition, % at 8.34 µM; AID 624255;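 active means mean inhibition above about 93%, with at least 55% of replicates each passing it, limit read from the data, passing the limit was not always enough; inconclusive means only one of those two conditions holds; inactive means neither condition holds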
# Pf Dd2 inh: blocks growth of Plasmodium falciparum Dd2 parasites. P. falciparum Dd2 growth, SYBR Green, 72 h; stronger effect = lower value. activity change, % at 10 µM. 94,000 tested, 2.3% active. AID 1159554; in the data active means activity change below about -80%; inconclusive means no clear call, values can overlap the other calls
# C diff HTS: inhibitors of Clostridium difficile growth; growth activity, negative = inhibition, % at 16 µg/mL (by protocol); Clostridium difficile clinical isolate growth, OD600, 24 h; stronger effect = lower value; AID 1259249; 86,000 tested, 0.25% active;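 active means mean growth activity at or below -80% and every replicate also at or below -80%; inconclusive means mean at or below -80% but some replicate above -80%; inactive means mean growth activity above -80%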;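 further: 0% = DMSO wells and -100% = levofloxacin 16 µg/mL wells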
# T cruzi growth-2: inhibitors of T. cruzi proliferation | shares compounds with T cruzi growth-1 | T. cruzi beta-gal in NIH3T3, GalScreen luminescence, 90 h | inhibition, % at 8.35 µM | 5,600 tested, 72% active;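 active means mean replicate inhibition above about 95% and at least 55% of replicates individually reaching it, limit read from the data; inconclusive means only one of the two criteria is met; inactive means neither criterion is met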
# T cruzi growth-3: Trypanosoma cruzi proliferation inhibition; shares compounds with T cruzi growth-1; T. cruzi beta-gal in NIH3T3, GalScreen luminescence, 90 h; inhibition, % at 2.09 µM; 5,600 tested, 21% active; AID 651740;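 active means mean inhibition above about 95%, with at least 55% of replicates also reaching it, limit read from the data; inconclusive means meets just one of the two conditions; inactive means meets neither condition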;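 further: plate controls were neutral control median for no effect and positive control median for full effect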
# 3T3 cytotox: cytotoxicity in mouse NIH/3T3 fibroblasts; AID 651742; shares compounds with T cruzi growth-1; NIH/3T3 viability, CellTiter-Glo ATP luminescence, 90 h; 5,600 tested, 14% active; cytotoxicity (signal decrease), % at 8.35 µM;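 active means mean signal decrease across replicates above about 35% based on untreated-well scatter, with enough replicates individually passing, limit read from the data; inconclusive means no rule stated though some were filed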;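 further: 0% = median of neutral control wells and 100% = median of positive control wells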
# 3T3 cytotox 2: NIH/3T3 (mouse) viability loss. shares compounds with T cruzi growth-1. 5,600 tested, 56% active. inhibition, % at 24.9 µM. NIH/3T3 viability, CellTiter-Glo ATP luminescence, 90 h;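 active means mean loss of cell viability signal at or above a set limit, and enough replicates individually reaching it; inconclusive means meets only the mean limit or only the replicate share; inactive means meets neither condition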;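 further: 0% = median of neutral control wells and 100% = median of positive control wells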
# The depositor's hits bear a star; u = inconclusive; x = no result given; ! = not confirmed by another sample.
SMILES,T cruzi growth-1,Pf Dd2 inh,C diff HTS,T cruzi growth-2,T cruzi growth-3,3T3 cytotox,3T3 cytotox 2
O=C(Nc1ccccc1F)N[C@@H]1CC[C@@H](CC(=O)N2CCCCC2)O[C@@H]1CO,3,-4,x,x,x,x,x
COc1ccccc1NC(=O)N1CCCCN2[C@H](CO)[C@H](c3ccc(-c4cccc(C)c4)cc3)[C@@H]2C1,u,-11,1,107*,103*,5,u
O=S(=O)(c1ccccc1)N1C[C@@H]2[C@H](c3ccccc31)[C@@H](CO)N2Cc1ccc2c(c1)OCO2,79,-18,-6,x,x,x,x
C[C@@H]1CCCCO[C@H](CN(C)Cc2ccncc2)[C@@H](C)CN([C@H](C)CO)C(=O)c2cc(N(C)C)ccc2O1,108*!,2,0,59,-10,13,-1
COCC(=O)N1[C@H](C#N)[C@@H](c2ccc(C3=CCCCC3)cc2)[C@@H]1CO,86,10,2,x,x,x,x
CCc1cnc(N2[C@H](C#N)[C@@H](c3ccc(C#CC(C)C)cc3)[C@@H]2CO)s1,98*,-47,22,104*,110*,-3,43*
CN(C)C(=O)c1cccc(-c2ccc3c(c2)[C@@H]2[C@@H](CCN2C(=O)c2ccc(F)cc2)[C@H](CO)N3C)c1,19,-29,9,x,x,x,x
C[C@@H]1CN([C@H](C)CO)S(=O)(=O)c2ccc(C#Cc3ccccn3)cc2O[C@@H]1CN(C)Cc1ccccc1,101*,-20,-1,73,53,4,99*
CC(C)CC#Cc1ccc([C@H]2[C@H](CO)N3C(=O)CN(C(=O)NC4CCCC4)C[C@@H]23)cc1,x,-1,-21,x,x,x,x
CC(C)C#Cc1ccc([C@H]2[C@@H](C#N)N(C(=O)c3ccccn3)[C@@H]2CO)cc1,u,-22,6,104*,102*,9,5
Cc1ccc(S(=O)(=O)N(C)C[C@H]2Oc3ccc(NC(=O)NC(C)C)cc3C(=O)N([C@@H](C)CO)C[C@H]2C)cc1,44,7,3,x,x,x,x
C[C@@H]1CN([C@H](C)CO)C(=O)c2cc(/C=C/c3ccccc3)cnc2O[C@H]1CN(C)S(=O)(=O)c1ccccc1F,109*,-40,0,113*,59,-3,24*
CCCC#Cc1cnc2c(c1)C(=O)N([C@@H](C)CO)C[C@H](C)[C@H](CN(C)C(=O)c1ccc(F)cc1)O2,30,-18,-6,x,x,x,x
O=C(C[C@H]1CC[C@@H]2[C@H](COC[C@@H](O)CN2C(=O)Nc2ccc(Cl)cc2)O1)NCCc1ccncc1,106*,7,0,96*,84,-5,-11
C[C@@H]1CCCCO[C@@H](CN(C)C(=O)Nc2ccc(F)cc2)[C@@H](C)CN([C@@H](C)CO)C(=O)c2cc(NC(=O)Nc3ccccc3)ccc2O1,79,-56,4,x,x,x,x
CO[C@@H]1CN(C)C(=O)c2cc(NS(=O)(=O)c3ccccc3)ccc2OC[C@H](C)N(Cc2cccnc2)C[C@@H]1C,24,-9,x,x,x,x,x
C[C@H](CO)N1C[C@H](C)[C@H](CN(C)S(=O)(=O)c2ccc(Cl)cc2)Oc2ccc(NC(=O)Nc3ccc(F)cc3)cc2CC1=O,-144,-6,16,x,x,x,x
C[C@H](CO)N1C[C@H](C)[C@H](CN(C)C(=O)Nc2ccc(F)cc2)OCCCC[C@H](C)Oc2ccc(NC(=O)C3CCCCC3)cc2C1=O,75,-11,6,x,x,x,x
COc1cccc(-c2ccc([C@@H]3[C@@H](CO)N4CCCCN(CC5CCOCC5)C[C@@H]34)cc2)c1,98*,-10,4,99*,39,18,54*
COc1ccc(C(=O)Nc2ccc3c(c2)OC[C@H](C)NC[C@H](C)[C@@H](OC)CN(C)C3=O)cc1,x,5,-7,x,x,x,x
C[C@H]1CCCCO[C@H](CN(C)S(=O)(=O)c2ccccc2)[C@@H](C)CN([C@@H](C)CO)C(=O)c2cc(NS(=O)(=O)c3cccs3)ccc2O1,61,x,-2,x,x,x,x
CN(C)C(=O)c1cccc(-c2ccc([C@H]3[C@H](CO)N4CCCCN(CCC(F)(F)F)C[C@@H]34)cc2)c1,105*,-20,4,109*,86,5,25*
COc1cccc(-c2ccc3c(c2)[C@H]2[C@H](CCN2C(=O)C2CCCCC2)[C@H](CO)N3)c1,x,-65,-11,x,x,x,x
C[C@@H]1CCCCO[C@@H](CN(C)S(=O)(=O)c2ccc(F)cc2)[C@H](C)CN([C@H](C)CO)C(=O)c2cc(NS(C)(=O)=O)ccc2O1,29,-28,-1,x,x,x,x
CN(C)CC(=O)N[C@H]1C=C[C@@H](CC(=O)O)O[C@@H]1CO,x,57,-5,x,x,x,x
SMILES,T cruzi growth-1,Pf Dd2 inh,C diff HTS,T cruzi growth-2,T cruzi growth-3,3T3 cytotox,3T3 cytotox 2
O=C(Nc1cccc(Cl)c1)N1C[C@@H]2[C@H](c3ccccc31)[C@H](CO)N2CC1CCOCC1,68,1,2,x,x,x,x
CCCNC(=O)N(C)C[C@@H]1Oc2cc(-c3ccncc3)ccc2S(=O)(=O)N([C@@H](C)CO)C[C@@H]1C,30,0,-2,x,x,x,x
CN(C)C(=O)C[C@@H]1C=C[C@H](NC(=O)NC2CCCCC2)[C@H](CO)O1,x,-7,-1,x,x,x,x
O=C(c1cnccn1)N1CC[C@@H]2[C@@H](CO)Nc3ccc(-c4ccccc4F)cc3[C@@H]21,98,-21,-3,x,x,x,x
C[C@H](CO)N1C[C@H](C)[C@H](CN(C)Cc2ccc(Oc3ccccc3)cc2)Oc2c(NC(=O)NC3CCCCC3)cccc2C1=O,u,6,16,100*,105*,u,52*
COc1cccc(NC(=O)N[C@@H]2C=C[C@H](CC(=O)N3CCCCC3)O[C@H]2CO)c1,27,14,0,x,x,x,x
Cc1noc(C)c1NC(=O)Nc1cccc2c1O[C@H](CN(C)CC1CCCCC1)[C@@H](C)CN([C@H](C)CO)C2=O,31,-28,3,x,x,x,x
COCC(=O)N1[C@@H](CO)[C@H](c2ccccc2)C12CN(C(=O)NC1CCCC1)C2,x,12,-4,x,x,x,x
C[C@@H]1CCCCO[C@H](CN(C)Cc2ccc(C(F)(F)F)cc2)[C@H](C)CN([C@@H](C)CO)C(=O)c2cc(NC(=O)Cc3ccccc3)ccc2O1,-25,-61,x,x,x,x,x
O=S(=O)(N[C@@H]1CC[C@H](CCn2cc(-c3ccccn3)nn2)O[C@@H]1CO)c1cccc(F)c1,-10,-13,-2,x,x,x,x
Cc1ccc(-c2cnc3c(c2)C(=O)N([C@@H](C)CO)C[C@@H](C)[C@H](CN(C)CC2CCCC2)O3)cc1,52,-35,-1,x,x,x,x
C[C@H]1CCCCO[C@H](CN(C)C(=O)CCCN(C)C)[C@@H](C)CN([C@@H](C)CO)C(=O)c2cc(NC(=O)c3ccccc3)ccc2O1,32,-5,0,x,x,x,x
